Experimental data as given in patent US20210230599, “STEM-LOOP COMPOSITIONS AND METHODS FOR INHIBITING INTERLEUKIN-8” (VITRISA THERAPEUTICS, INC., published 2021).

Target: Interleukin-8 (IL8, CXCL8), C-terminal His-tagged (Homo sapiens, UniProt P10145 SEQ:1-72)
Experiment: competition; competition TR-FRET; deletion at position 16
Details: tags: C-terminal 6xHis (Sino Biological); ssRNA; 2'-F G, 2'-OMe A/C/U, 5' C6NH2, 3' idT
Experimental: Activity of each of these variants were tested using a time resolved competition TR-FRET assay in which the labeled parent Aptamer 3 was competed with increasing concentrations of unlabeled variants for binding to IL8 (FIG. 14). Briefly, 2-fold dilutions of thermally equilibrated aptamers were made in TR-FRET Buffer (50 mM MOPS, pH 7.4, 125 mM NaCl, 5 mM KCl, 50 μM CHAPS, 0.1 mg/mL BSA, 1 mM CaCl₂, and 1 mM MgCl₂). 5 μL of aptamer or control solution was added to 5 μl mix of 10 nM C-terminal His-tagged-IL8, 60 nM ALEXA FLUOR® 647-labeled Aptamer, and 5 nM anti-His-Eu (Perkin Elmer) in a black wall low volume 384 well plate (Greiner). For control, 5 μl of 1000-fold excess of unlabeled parent aptamer or 5 μl TR-FRET buffer alone was added to the mix of ALEXA FLUOR® 647-labeled aptamer, His-IL8, and anti-His-Eu. The plate was covered with a plate seal and subsequently incubated in the dark for 1 hour at room temperature. The plate was read on a Biotek CYTATION™ 5 plate reader. Samples were excited at 330 nm and fluorescent values were collected at 665 nm. Data analysis was performed by subtracting the background value and plotting as percent inhibition, normalized to baseline in the absence of competitor. […]

Row | Sequence | binding signal [fold worse than Aptamer 3]
1 | UGAUGACGGUAGAUUUGGGUAGAGUGACCGCAUCU | ~5
